Measurements from PubChem BioAssay (NCATS).
Several values for one entry are separate records, joined by “and”; a condition that tells them apart may be missing. Equal values may be shown once. Inconclusive results are not listed. Activity calls are given as the source filed them. Unless noted, the call rests on the fitted dose curve; in most records, active means well fitted curve in the direction sought with a large enough effect; inconclusive means small, poorly fitted or top-dose-only effect, or another doubt; inactive means no such curve, though single readings can be large; an effect the other way counts as inactive or inconclusive.

Assays:
[1] = molecular target: Cellular tumor antigen p53 (Homo sapiens) (UniProt P04637); assay: Primary qHTS for small molecule compounds that upregulate eGFP-tagged delta133p53alpha (in N-terminal) cells. (AID 2060322); settings: NCI-H358 eGFP-delta133p53alpha fluorescence, 24 h; activation: stronger effect = higher value;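 further: cells pre-induced with doxycycline then dosed without doxycycline; series mostly up to about 56 µM; 0% = DMSO vehicle and 100% = reference activator; nearly all actives have a fitted effect of over 75% in size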
Method in brief: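 NCI-H358 cells pre-induced 24 h with 10 ng/ml doxycycline for eGFP-delta133p53alpha, plated dox-free and exposed 24 h at 37C to titrated compounds. Fixed, Hoechst-stained; gated GFP peak intensity by laser scanning cytometry, normalized to DMSO (0%) and 57.5 uM 5-azacytidine (100%).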

[2] = molecular target: Aldehyde dehydrogenase, mitochondrial (Homo sapiens) (UniProt P05091); assay: qHTS for Inhibitors of the Aldehyde Dehydrogenase Family (ALDH2) Validation screens (AID 2061302; active means well fitted inhibition curve with a large enough effect; title and protocol of this record describe different tests;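 further: plate controls were DMSO vehicle for no effect and maximal DPI positive control response for full effect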)
[3] = molecular target: Retinaldehyde dehydrogenase 3 (Homo sapiens) (UniProt P47895); assay: qHTS for Inhibitors of the Aldehyde Dehydrogenase Family (ALDH1A3) Validation screen (AID 2061312); further: on the % scale 0 is the no-effect control and ±100 the full control effect; nearly all actives have a fitted effect of over 45% in size
[4] = BET inhibitor-based combinations targeting novel dependencies in MECOM-rearranged (r) AML: MV-4-11 cell line (AID 2202233); further: nearly all actives have a fitted effect of over 45% in size; further: potency means the concentration at half of the fitted maximal effect
Method in brief: (§1)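 Using pin-tool transfer, drugs were added in 11 doses to cells (500/well), incubated 48 hr, and assessed with CellTiter-Glo. Z-AUC is a mean-centring transformation applied separately to each screened line.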

[5] = BET inhibitor-based combinations targeting novel dependencies in MECOM-rearranged (r) AML: SET-2 cell line (AID 2202231); settings: SET-2 AML cells viability, CellTiter-Glo luminescence, 48 h; viability: stronger effect = lower value, concentration not given here; further: nearly all actives have a fitted effect of over 35% in size; further: potency means the concentration at half of the fitted maximal effect;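 on viability: plate controls were DMSO treated cells for no effect and wells without cells for full effect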
Method in brief: (§2)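 Viability of cells (500 per well) is scored by luminescent CellTiter-Glo at 48 hr post-dosing. Eleven-point titrations are normalized to DMSO and empty controls and reduced to AUC values.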

[6] = BET inhibitor-based combinations targeting novel dependencies in MECOM-rearranged (r) AML: OCI-AML3 cell line (AID 2202232); settings: Potency: OCI-AML3 viability; further: nearly all actives have a fitted effect of over 35% in size; further: potency means the concentration at half of the fitted maximal effect
Method in brief: as §2

[7] = BET inhibitor-based combinations targeting novel dependencies in MECOM-rearranged (r) AML: HNT-34 cell line (AID 2202234); further: nearly all actives have a fitted effect of over 35% in size; further: potency means the concentration at half of the fitted maximal effect
Method in brief: as §1

[8] = BET inhibitor-based combinations targeting novel dependencies in MECOM-rearranged (r) AML: UCSD-AML1 cell line (AID 2202235);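 further: series mostly up to about 46 µM; plate controls were DMSO vehicle wells for no effect and blank wells for full effect; nearly all actives have a fitted effect of over 40% in size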
Method in brief: as §1

[9] = BET inhibitor-based combinations targeting novel dependencies in MECOM-rearranged (r) AML: AML-191 cell line (AID 2202236; further: nearly all actives have a fitted effect of over 35% in size; further: potency means the concentration at half of the fitted maximal effect)
Method in brief: as §2

[10] = BET inhibitor-based combinations targeting novel dependencies in MECOM-rearranged (r) AML: AML-194 cell line (AID 2202237;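 further: plate controls were vehicle wells for no effect and wells without cells for full effect; nearly all actives have a fitted effect of over 40% in size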)
Method in brief: as §2

[11] = molecular target: Aldehyde dehydrogenase, mitochondrial (Homo sapiens) (UniProt P05091); assay: qHTS for Inhibitors of the Aldehyde Dehydrogenase Family (ALDH2) Confirmatory screens (AID 2061303; active means well fitted inhibition curve with a large enough effect; title and protocol of this record describe different tests; further: on the % scale 0 is the no-effect control and ±100 the full control effect; nearly all actives have a fitted effect of over 45% in size)
[12] = qHTS for Inhibitors of the Aldehyde Dehydrogenase Family (ALDH1A2, ALDH1A3, ALDH2, ALDH3A1) (AID 2061307); further: on the % scale 0 is the no-effect control and ±100 the full control effect; nearly all actives have a fitted effect of over 50% in size
[13] = molecular target: Aldehyde dehydrogenase, mitochondrial (Homo sapiens) (UniProt P05091); assay: qHTS for Inhibitors of the Aldehyde Dehydrogenase Family (ALDH2) Primary screen (AID 2061308);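 further: plate controls were vehicle for no effect and reference inhibitor for full effect; nearly all actives have a fitted effect of over 55% in size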
[14] = molecular target: Retinaldehyde dehydrogenase 3 (Homo sapiens) (UniProt P47895); assay: qHTS for Inhibitors of the Aldehyde Dehydrogenase Family (ALDH1A3) Confirmatory screens (AID 2061311); further: on the % scale 0 is the no-effect control and ±100 the full control effect; nearly all actives have a fitted effect of over 60% in size
[15] = molecular target: Retinal dehydrogenase 2 (Homo sapiens) (UniProt O94788); assay: qHTS for Inhibitors of the Aldehyde Dehydrogenase Family (ALDH1A2) Confirmation screens (AID 2061314); further: on the % scale 0 is the no-effect control and ±100 the full control effect; nearly all actives have a fitted effect of over 65% in size
[16] = molecular target: Retinaldehyde dehydrogenase 3 (Homo sapiens) (UniProt P47895); assay: qHTS for Inhibitors of the Aldehyde Dehydrogenase Family (ALDH1A3) Primary screen (AID 2061315);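 further: plate controls were DMSO vehicle for no effect and reference inhibitor for full effect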
[17] = molecular target: Aldehyde dehydrogenase 1A1 (Homo sapiens) (UniProt P00352); assay: qHTS for Inhibitors of the Aldehyde Dehydrogenase Family (ALDH1A1) Confirmatory screens (AID 2061316); further: nearly all actives have a fitted effect of over 65% in size

Cellular tumor antigen p53 (Homo sapiens), sequence (P04637 whole entry, looked up): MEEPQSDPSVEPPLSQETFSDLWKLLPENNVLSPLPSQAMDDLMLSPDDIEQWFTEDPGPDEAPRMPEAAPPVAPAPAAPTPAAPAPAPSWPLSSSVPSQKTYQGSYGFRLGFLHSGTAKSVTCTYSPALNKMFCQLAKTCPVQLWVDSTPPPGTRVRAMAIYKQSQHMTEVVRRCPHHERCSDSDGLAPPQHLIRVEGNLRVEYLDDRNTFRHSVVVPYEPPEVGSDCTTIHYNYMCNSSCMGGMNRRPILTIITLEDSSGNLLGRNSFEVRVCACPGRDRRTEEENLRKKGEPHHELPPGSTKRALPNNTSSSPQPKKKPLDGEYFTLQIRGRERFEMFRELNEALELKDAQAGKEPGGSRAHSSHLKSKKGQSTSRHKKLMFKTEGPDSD

CC[C@@H]1Cc2cc(O)ccc2C2=C1c1ccc(O)cc1C[C@H]2CC
inactive: activation [1] -56% | Potency [2] | Potency [3]

CNCCC=C1c2ccccc2CCc2ccccc21
inactive: activation [1] 33% | Potency [2] | Potency [3]

Fc1ccc([C@@H]2CCNC[C@H]2COc2ccc3c(c2)OCO3)cc1
inactive: activation [1] 28.5% and -0.566% and 41.3% | Potency [2] | Potency [3]

Cc1c(O)cccc1C(=O)N[C@@H](CSc1ccccc1)[C@H](O)CN1C[C@H]2CCCC[C@H]2C[C@H]1C(=O)NC(C)(C)C
inactive: activation [1] -0.838% | Potency [2] | Potency [3]

C[C@H]1O[C@@H](n2cc(F)c(=O)[nH]c2=O)[C@H](O)[C@@H]1O
inactive: activation [1] 2.35% | Potency [2] | Potency [3]
active: Potency [4] 13.2 µM

OCCN1CCN(CCCN2c3ccccc3Sc3ccc(C(F)(F)F)cc32)CC1
inactive: activation [1] 21.2% and 6.21% and -4.78% | Potency [2] | Potency [8]
active: Potency [5] 20.9 µM | Potency [6] 18.6 µM | Potency [4] 18.6 µM | Potency [7] 18.6 µM | Potency [9] 29.5 µM

CCN(CC)c1ncnc2c1ncn2[C@@H]1O[C@H](COP(=O)(O)OP(=O)(O)C(Br)(Br)P(=O)(O)O)[C@@H](O)[C@H]1O
inactive: activation [1] -18.4% | Potency [2] | Potency [3]

NCCCNCCSP(=O)(O)O
inactive: activation [1] 5.02% and 16.3% | Potency [2] | Potency [3]

CC(C)(C)c1ccc(C(O)CCCN2CCC(C(O)(c3ccccc3)c3ccccc3)CC2)cc1 (stereo not given)
inactive: activation [1] 5.86% and -0.341% | Potency [2] | Potency [3]

CN1CCN(CCCN2c3ccccc3Sc3ccc(C(F)(F)F)cc32)CC1
active: Potency [5] 16.6 µM | Potency [6] 16.6 µM | Potency [4] 20.9 µM
inactive: activation [1] -19.8% and -3.33% and -47.4% | Potency [2] | Potency [8]

C=CCNc1ncnc2ccc(Br)cc12
inactive: activation [1] -43.6% | Potency [2] | Potency [3]

O=c1c(O)c(-c2ccc(O)c(O)c2)oc2cc(O)cc(O)c12
inactive: activation [1] -2.54% and -9.6% and 3.95% | Potency [2] | viability [5] 113% | Potency [6] | Potency [4] | Potency [7] | Potency [8] | Potency [9] | Potency [10]

CCCCC1CCN(CCCN2C(=O)CCc3ccccc32)CC1
inactive: activation [1] -5.25% | Potency [11] | Potency [12] | Potency [13] | Potency [14] | Potency [3] | Potency [15] | Potency [16] | Potency [17]
